Screens: PubChem, National Center for Advancing Translational Sciences (NCATS)
An excerpt weighted towards active compounds, which were near 7.9% of everything screened.
FMDV inh: blocks foot and mouth disease virus; FMDV antiviral cell-based qHTS; Potency, µM (titrated, usually from 57.9 µM), without a hit: top-dose activity change, negative = inhibition, hits mostly inhibitors; 410,000 compounds, 1.2% hits; calls by dose curve; tested in HEK293T cells; also: read-out not given here; potency is read from the fitted curve at half-maximal effect; nearly all actives have a fitted effect of over 45% in size
HCV inh: HCV inhibition. Huh7.5.1 HCVcc-Cre infection, luciferase reporter, 44 h. Potency, µM (series often up to 41.8 µM), inactives show at the highest dose activity change, negative = inhibition, hits mostly inhibitors. 340,000 compounds, 3.4% hits; active = well fitted inhibition curve with a large enough effect; inconclusive = small, poorly fitted or top-dose-only effect, or another doubt; inactive = no such curve, though single readings can be large or run the other way; also: potency is read from the fitted curve at half-maximal effect
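Cells seeded at 1,000/well and cultured 4 h, then compounds added followed by HCVcc-Cre virus (~0.5 moi). After 44 h further culture, luciferase substrate was added, plates held 15 min at room temperature, and luminescence read for 15 sec.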
Marburg entry inh: blocks Marburg virus binding to or entry into cells; Marburg virus pseudotyped entry inhibition, cell reporter; Potency, µM (series often up to 37.8 µM), for the others: at the top dose activity change, negative = inhibition, usual class: inhibitors; 300,000 compounds, 1.8% hits; AID 540276; calls by dose curve; tested in HEK293 cells; also: potency is read from the fitted curve at half-maximal effect
HCMV inh: human cytomegalovirus inhibition; 410,000 compounds, 4.5% hits; HFF cells, HCMV-luciferase reporter, 72 h; stronger effect = lower value; activity change, negative = inhibition, % at 57.5 µM; in the data active = activity change below about -60%; inconclusive = no clear call, values can overlap the other calls; inactive = above about -39%
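Two compound doses tested in HFFs infected with HCMV-luciferase, MOI 1 PFU/cell, 72 h at 37C. Lysate luminescence read with OneGlo; data normalized against buffer-only and 10uM Salinomycin inhibitor controls.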
LASV entry inh: inhibitors of Lassa virus binding or cell entry. Lassa virus pseudotype entry inhibition, cell reporter. Potency, µM (series often up to 37.9 µM), for the others: at the top dose activity change, negative = inhibition, usual class: inhibitors. 300,000 compounds, 1.2% hits. AID 540256; calls by dose curve; tested in HEK293 cells; also: potency is read from the fitted curve at half-maximal effect; nearly all actives have a fitted effect of over 50% in size
The depositor's hits bear a star; ? = inconclusive; . = no result shown; [ ] = remark or other dose. % is scaled to controls: 0 for no effect and ±100 for the full control effect.

SMILES	FMDV inh	HCV inh	Marburg entry inh	HCMV inh	LASV entry inh
CNC(=O)COC(=O)c1ccccc1C(=O)c1ccc(Cl)c([N+](=O)[O-])c1	?	?	.	-99.9*	.
CC(C)c1ccc(Nc2nc(NCc3ccco3)nc(N3CCOCC3)n2)cc1	-12.0%	10µM*	?	15.0	?
Cc1cccc(C)c1-n1ncc(C(=O)N2CCN(c3ccccn3)CC2)c1C1CCN(C(=O)OC(C)(C)C)CC1	-27.9%	.	.	-8.6	?
CC1C/C(=C\c2cccnc2)C(=O)/C(=C/c2cccnc2)C1 (stereo unspecified)	3.55µM*	?	2.06µM*	-100.9*	2.91µM*
CN(C)CC(C)(O)c1ccc2c(c1)CN(Cc1cccn1-c1ncccn1)CCO2 (stereo unspecified)	-10.0%	.	.	.	.
CC(C)(CO)CNc1ccn2nccc2n1	-4.4%	.	.	-69.6*	.
COCCNc1nc2c(c(=O)n(C)c(=O)n2C)n1Cc1c(F)cccc1Cl	?	.	?	-18.7	?
CCCc1nc2ccccc2n1CCc1ccccc1	-6.0%	-15.9%[0.335 µM]	?	-73.6*	?
CCC(=O)Nc1nc2ccccc2n1Cc1ccc(Cl)cc1	?	?	11.6µM*	-76.2*	?
Cc1ccc(NC(=O)Nc2nnc(SCC(=O)N3CCCCC3)s2)cc1	20.3%	.	.	-86.5*	-2.9%[46.1 µM]
Cc1ccc(S(=O)(=O)N2CCCCC2)cc1NC(=O)COC(=O)c1cccn1C	-26.1%	12.6µM*	.	0.0	.
c1ccc(Nc2ncnc3sccc23)cc1	-9.0%	-15.6%	16.1%[46.1 µM]	-60.7*	-8.3%[46.1 µM]
CCC1Nc2ncnc(N3CCN(c4ccccc4)CC3)c2N(Cc2ccc(C)cc2)C1=O (stereo unspecified)	-13.8%	2.82µM*	.	13.6	.
CCCC1OC23CCCCC2C(C#N)(C(=N)O3)C1(C#N)C#N (stereo unspecified)	-7.9%	?	0.1%	-34.9	4.3%
COC(=O)c1ccc(NC(=O)CCNS(=O)(=O)c2cccc3nsnc23)cc1	15.0%	.	-5.0%[46.1 µM]	0.3	10.7%[46.1 µM]
Cc1ccc(C)c2c1[nH]c1ccc([N+](=O)[O-])cc12	-12.2%	10µM*	-16.5%	-30.0	?
CCC(c1ccc(O)c(O)c1)C(CC)c1ccc(O)c(O)c1 (stereo unspecified)	-18.3%	12.6µM*	?	.	?
N#CC1CN(Cc2ccccc2)CN(Cc2ccccc2)C1	-26.0%	7.4%	?	-62.5*	-20.5%[46.1 µM]
Cc1cccc(N=C2NN=C(c3ccc4c(c3)OCCO4)CS2)c1	4.4%	-24.6%	?	106.6	?
COc1ccc(NC(=O)c2nc[nH]c2C(=O)N[C@@H](C)C(=O)OC(C)(C)C)cc1	5.5%	-14.4%	.	50.5	.
Cc1cc(C)c2nc(NNC(=O)c3ccc(S(=O)(=O)N4CCCC(C)C4)cc3)sc2c1 (stereo unspecified)	?	7.94µM*	?	-98.5*	?
CCc1ccc(OCC(=O)Nc2ncn[nH]2)c(Br)c1	-16.5%	.	?	68.4	-21.2%[46.1 µM]
CCOCCCNC(=O)c1cc(Sc2ccc(F)cc2)nc2ccccc12	-17.1%	4.7%	?	-62.0*	?
Cc1cc(C)c2oc(-c3cccc(NC(=O)c4cc5ccccc5o4)c3)nc2c1	9.9%	.	.	5.6	9.4%[46.1 µM]
CCOC(=O)c1c(-c2ccc(OC)cc2)csc1NC(=O)C1CCCO1 (stereo unspecified)	?	?	-25.3%	?	?
SMILES	FMDV inh	HCV inh	Marburg entry inh	HCMV inh	LASV entry inh
Cc1cnc(SCc2ccccn2)nc1C1CCCN(C(=O)c2coc3c2C(=O)CCC3)C1 (stereo unspecified)	-7.4%	.	.	.	.
Clc1cccc(CN2CCc3c([nH]c4ccccc34)C2)c1Cl	?	?	.	-91.0*	.
CC(=O)c1ccc(-c2ccc3c4c(ccc3c2)OC(CNC(=O)C(C)N2CCOCC2)C4)s1 (stereo unspecified)	2.3%	.	.	.	.
COC(=O)c1sccc1NC(=O)Nc1ccc(C)c(C)c1	-42.5%	-9.5%	.	22.4	.
CCOC(=O)c1cnc(N)nc1-c1ccccc1	-24.7%	18.1%	-4.0%	-9.9	13.1%
O=[N+]([O-])c1cc(Cl)cc(C2=NCCN2)c1	3.9%	8.91µM*	?	19.9	?
Cc1cc(Cl)c(S(=O)(=O)N2CCN(c3ccc(F)cc3)CC2)cc1OCC(=O)NC1CCCCC1	?	0.794µM*	10.3µM*	-98.3*	?
Cc1cn2c(=O)cc(COc3ccc(NC(=O)c4ccccc4C)cc3)nc2s1	0.0%	.	?	1.1	28.4%[46.1 µM]
CCCCCCNc1c([N+](=O)[O-])cc(C)cc1[N+](=O)[O-]	-24.9%	8.7%	-2.3%	-68.9*	6.0%
COc1ccc(C(=O)Nc2cccc(-c3cn4ccsc4n3)c2)c(OC)c1	16.7%	.	.	-37.1	?
Cc1c(C)c(C)c(S(=O)(=O)NCCC(=O)N2CCN(Cc3ccc(C#N)cc3)CC2)c(C)c1C	-14.2%	12.6µM*	.	-26.7	.
CC(NC(N)=O)C(=O)Nc1ccc(Cl)c(S(=O)(=O)Nc2ccc(Cl)cc2)c1 (stereo unspecified)	45.7%	19.3%	.	-5.0	.
Cc1ccc(-c2cc([C@H]3[C@@H]4C=CCC[C@@]4(C)C(=O)N3Cc3ccccc3)ccc2F)cc1	-5.3%	-66.5%	.	-15.9	.
Cc1ccnc(NC(=O)c2ccc(C(=O)c3ccccc3)cc2)c1	-39.4%	5.3%	6.31µM*	5.3	2.24µM*
CNC(=O)CN1C(=O)CSc2ncccc21	-24.4%	12.6%	.	?	.
CC1(C)[C@@]2(C(=O)N(CCC#N)CCC#N)CC[C@]1(C)C(=O)C2	.	.	-2.4%	.	.
CCCc1ccc(C(C)NC(=S)NC2CCCCC2)cc1 (stereo unspecified)	-25.0%	?	.	-73.1*	.
CC(NC(=S)Nc1ccccc1OC(F)F)C(C)(C)C (stereo unspecified)	6.8%	4.0%	32.8%	-65.2*	16.5%
COc1cc2c(cc1OC)-c1c3c(cc4c1[C@@H](C2)N(C)CC4)OCO3	?	?	-40.0%	-75.6*	?
Cc1ccc(Cn2c(=N)n(CC(O)COc3ccccc3)c3ccccc32)cc1 (stereo unspecified)	0.0%	?	15.8µM*	-35.0	?
O=c1c2ccccc2[nH]c(=S)n1Cc1cccs1	44.5%	10.4%	8.2%	-68.2*	1.4%
CCCCNC(=O)C1CCN(S(=O)(=O)c2cc(Br)cc3c2N(C(=O)CC)CC3)CC1	-5.5%	.	14.2%[46.1 µM]	-7.2	3.2%[46.1 µM]
